# Test results from PubChem BioAssay AID1347145 (National Center for Advancing Translational Sciences (NCATS), 2019).
# Results filed as inconclusive are left out. Where a call stands in place of a potency, no number is given. The source made the active and inactive calls. Calls follow the shape of the dose curve; as a rule, active = well fitted inhibition curve with a large enough effect; inconclusive = small, poorly fitted or top-dose-only effect; inactive = no such curve, though single readings can be large or run the other way.
# Biological target: N-terminal Xaa-Pro-Lys N-methyltransferase 1 (Homo sapiens) (UniProt Q9BV86)
# Assay: qHTS Assay for Inhibitors of N-terminal methyltransferase 1 (NTMT1): MTaseGlo Assay Confirmatory Screen, Round 1
# Settings: Recombinant NTMT1, MTase-Glo SAH luminescence; series mostly up to 57.1 µM
# How it was run: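 Luminescence from MTase-Glo conversion of SAH to ATP measured activity after a 30 min RT reaction with 1 µM SPKRIA substrate, 100 µM SAM and 125 nM enzyme. Normalization used no-enzyme and DMSO controls, followed by Hill fitting.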
# Potency is read from the fitted curve at half-maximal effect.
# Sequence of N-terminal Xaa-Pro-Lys N-methyltransferase 1 (Homo sapiens) (Q9BV86 whole entry, looked up): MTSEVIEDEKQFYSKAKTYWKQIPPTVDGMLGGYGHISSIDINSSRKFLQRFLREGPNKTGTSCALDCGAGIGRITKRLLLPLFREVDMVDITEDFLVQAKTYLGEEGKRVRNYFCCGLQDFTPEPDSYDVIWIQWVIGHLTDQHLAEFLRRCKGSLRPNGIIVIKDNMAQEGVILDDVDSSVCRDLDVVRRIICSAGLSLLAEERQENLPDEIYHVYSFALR
row,SMILES,Potency
1,Nc1ncnc2c1ncn2[C@H]1O[C@@H](CNS(=O)(=O)NC(=O)c2cccc(-c3noc(-c4ccccc4F)n3)c2)[C@H](O)[C@@H]1O,1.93 µM (active)
2,COc1cc2nc(N(C)C)nc(NC3CC3)c2cc1OC,inactive
3,OC[C@H]1O[C@@H](n2cnc3c(NCc4ccccc4)ncnc32)[C@H](O)[C@@H]1O,inactive
4,CCNC(=O)[C@H]1O[C@H](n2cnc3c(N)nc(NCCc4ccc(CCC(=O)O)cc4)nc32)[C@@H](O)[C@@H]1O,inactive
5,C/C(=C\CNc1ncnc2c1ncn2[C@@H]1O[C@@H](CO)[C@@H](O)[C@H]1O)CO,inactive
6,COc1cc2c(NC3CCN(C)CC3)nc(N3CCCN(C)CC3)nc2cc1OCCOCCN(C)C,inactive
7,COc1cc2c(NC3CCN(CC4CCCCC4)CC3)nc(N3CCCCC3)nc2cc1OCCCN1CCCCC1,inactive
8,N#Cc1ccc(COC[C@H]2O[C@@H](n3c(NCc4ccc(Cl)c(Cl)c4)nc4c(N)ncnc43)[C@@H](O)[C@@H]2O)cc1,inactive
9,Nc1ccc(CCNc2ncnc3c2ncn3C2OC(CO)C(O)C2O)cc1 (configuration not stated),inactive
10,COc1cc2nc(N3CCN(C(C)=O)CC3)nc(NC3CC3)c2cc1OC,inactive
11,Nc1nc(Nc2ccccc2)nc2c1ncn2[C@@H]1O[C@@H](CO)[C@H](O)[C@H]1O,inactive
12,COc1cc2c(NC3CCN(C)CC3)nc(N3CCN(C)CC3)nc2cc1OCCCN(C)C,inactive
13,COc1cc2nc(N3CCN(C)CC3)nc(NC3CCN(Cc4ccccc4)CC3)c2cc1OC,inactive
14,CNc1ncnc2c1ncn2[C@H]1C[C@H](O)[C@@H](CO)O1,inactive
15,COc1cc2c(NC3CCN(C)CC3)nc(N3CCCN(C)CC3)nc2cc1OCCOCCN1CCCC1,inactive
16,CNc1nc(N2CCCN(C)CC2)nc2cc(OC)c(OC)cc12,inactive
17,NC(=O)c1ccc[n+]([C@@H]2O[C@H](COP(=O)([O-])OP(=O)(O)OC[C@H]3O[C@@H](n4cnc5c(N)ncnc54)[C@H](O)[C@@H]3O)[C@@H](O)[C@H]2O)c1,inactive
18,C[C@H](Cc1ccccc1)Nc1ncnc2c1ncn2[C@@H]1O[C@H](CO)C(O)[C@H]1O (some centres not stated),inactive
19,O=C(Nc1ncnc2c1ncn2[C@@H]1O[C@@H]2COP(=O)(O)O[C@H]2[C@H]1O)c1ccccc1,inactive

row,SMILES,Potency
1,COc1cc2nc(N3CCN(C)CC3)nc(N3CCOCC3)c2cc1OC,inactive
2,COc1cc2c(NC3CCN(C)CC3)nc(N3CCCN(C)CC3)nc2cc1OCCCCCN(C)C,inactive
3,Nc1ncnc2c1[nH]c(=O)n2C1OC(CO)C(O)C1O (configuration not stated),inactive
4,OC[C@@H]1O[C@@H](n2cnc3c(NC4CCCC4)ncnc32)[C@H](O)[C@H]1O,inactive
5,COc1cc2c(NC3CCN(C)CC3)nc(N3CCCN(C)CC3)nc2cc1OCCCN1CCCC1,inactive
6,COc1cc2nc(N3CCN(C)CC3)nc(NCCN(C)C)c2cc1OC,inactive
7,OCC1OC(n2cnc3c(NCc4ccco4)ncnc32)C(O)C1O (configuration not stated),inactive
8,CNC(=O)[C@H]1O[C@@H](n2cnc3c(NCc4ccc(N)cc4)ncnc32)[C@H](O)[C@@H]1O,inactive
9,CC(C)=CCNc1ncnc2c1ncn2[C@@H]1O[C@H](CO)[C@@H](O)[C@H]1O,inactive
10,Nc1ncnc2c1ncn2[C@@H]1O[C@H](COP(=O)(O)OP(=O)(O)OP(=O)(O)OP(=O)(O)OC[C@@H]2O[C@H](n3cnc4c(N)ncnc43)[C@@H](O)[C@H]2O)[C@@H](O)[C@H]1O,inactive
11,Nc1nc(=S)c2ncn([C@@H]3O[C@H](CO)[C@@H](O)[C@H]3O)c2[nH]1,inactive
12,Nc1nc(Cl)nc2c1ncn2[C@@H]1O[C@H](CO)[C@H](O)[C@H]1O,inactive
13,O=c1[nH]cnc2c1ncn2[C@@H]1O[C@H](CO)[C@@H](O)[C@H]1O,inactive
14,COc1cc2c(NC3CCN(C)CC3)nc(N3CCN(C)CC3)nc2cc1OCCOCCN(C)C,inactive
15,Nc1ncnc2c1ncn2C1OC(COP(=O)(O)O)C(O)C1O (configuration not stated),inactive
16,CNc1ncnc2c1ncn2[C@@H]1O[C@H](CO)[C@@H](O)[C@H]1O,inactive
17,COc1cc2nc(N3CCN(C)CC3)nc(NC3CCCC3)c2cc1OC,inactive
18,CNc1ncnc2c1ncn2[C@@H]1O[C@H](COP(=O)(O)O)[C@@H](O)[C@H]1O,inactive
